Source: the supplement of paper PMC10338343
± gives the standard deviation. Whole data set: some 5,500 sequences, median “pre-steady-state target cleavage rate” near 0.1, cut for the highest 2% near 0.64. The full list was thinned out, with the highest values kept by preference.

System: MIWI (PIWIL1) piRISC loaded with piRNA #2 (30 nt)
Assay: pre-steady-state target cleavage rate (min^-1); MIWI and MILI are mouse PIWI proteins and EfPiwi is from a freshwater sponge; tags in brackets are library labels; higher = faster piRNA-guided slicing of the target
Conditions: guide: piRNA #2 5'p-UUAGGUAACCCAGUAGAUCCAGAGGAAUUC; auxiliary factor: 500 nM mouse GTSF1
Method in brief: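 A transcribed, DNA-blocked target RNA library […] was incubated at 33 °C for 0–8 or 0–960 min with 1 nM active affinity-purified piRISC carrying one synthetic guide, in HEPES–potassium acetate buffer with or without 500 nM GTSF1 partner protein. Uncleaved targets were then sequenced and normalised to depth and to weakly complementary targets. Data from three trials were pooled, with k3 capped at 0.0001 min^-1, and a burst-and-steady-state fit yielded the pre-steady-state cleavage rate.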

Sequence | pre-steady-state target cleavage rate
CUUAACCUCUGGAUCAACUCGGUUACCUAA | 0.0679 ± 0.013
CAAUUCCUCUGGAUCUACAGGGUUAGCUAA | 0.157 ± 0.054
GAAUACCUCUGGAUCUACUGGGUUACGUAA | 0.609 ± 0.038
CUUUUCCUCUGGAUCUAGAGGGUUACCUAA | 0.022 ± 0.0052
CUAUUCCUCUAGGAUCUACUGGGUUACCUAA | 0.278 ± 0.041
CUUAUCCUCUGGAUCUACUCCGUUACCUAA | 0.021 ± 0.009
CUUAAGCUGUGGAUCUACUGGGUUUCCUAA | 0.0403 ± 0.019
CUUAACCCUGGAUCUACUGGGUUACCUAA | 0.326 ± 0.033
CUUAAGGUCUGGAUCUACUCGGUUACCUAA | 0.0416 ± 0.02
CUUAACCUCUGGAUCUACUGGGUAUGCUAA | 0.0233 ± 0.0061
CUUAUCCUCUGGUUCUACUGGGUUACCUAA | 0.607 ± 0.047
CAUAACCUCUGGAUCUACUGGGUUACCUAA | 0.234 ± 0.033
CUUAUCCUGACGAUCUACUGGGUUACCUAA | 0.0767 ± 0.014
GAAUUCCUCUGGAUCUACUGGGUUACCAUAA | 0.383 ± 0.049
CUUUUCCUCUCGUUCUACUGGGUUACCUAA | 0.519 ± 0.041
CAAAUCCUCUCGAUCUACUGGGUUACCUAA | 0.641 ± 0.05
CUAUUCCUCUCGAUCUACUCGGUUACCUAA | 0.196 ± 0.017
GAAUUCCUCUGGAACUACUGGGUUACGUAA | 0.657 ± 0.04
GAAUUCCACUGGAUCUACUGGGUUAGCUAA | 0.668 ± 0.12
CUAUUCCUGUGGAUCUACUGGGUUACGUAA | 0.47 ± 0.052
CUUAACCUGUGGAUCUACUGGGUAACCUAA | 0.0751 ± 0.013
GAAUACCUCUGGAUGUACUGGGUUACCUAA | 0.251 ± 0.044
GAAUUCCUCUGGAUUACUGGGUUACCUAA | 0.413 ± 0.04
CUUUACCUCUGGUUCUACUGGGUUACCUAA | 0.514 ± 0.043
GAAUUCCUCGGAUCUACUGGGUUACCUAA | 0.432 ± 0.08

Sequence | pre-steady-state target cleavage rate
CUUAUCCUGUGGAUCUACUGGGUUACCAAA | 0.166 ± 0.038
CUUAUCCUCUCCAUCUACUGGGUUACCUAA | 0.422 ± 0.033
CUUAAGGACAGGAUCUACUGCGUUACCUAA | 0.0331 ± 0.017
CAAUUCCUCUGGAACUACUGGGUUACGUAA | 0.517 ± 0.048
CAAUUCCUCUGCUUCUACUGGGUUACCUAA | 0.653 ± 0.056
GAAUUCCUCCUGGAUCUACUGGGUUACCUAA | 0.445 ± 0.047
CAAUUCCUCUGGAUCUACUGGGUUUCCUUA | 0.281 ± 0.067
CUUAAGGUCUGGAUCUACUGGGUUAGCCUAA | 0.185 ± 0.025
GAAUUCCUCUCGAUCUUCUGGGUUACCUAA | 0.62 ± 0.064
CUUAACCUCUGGAUCUACUGAGUUACCUAA | 0.646 ± 0.047
CUAUUCCUCUCGAUCUACUGGGUUACCAAA | 0.711 ± 0.047
CUUAAGGAGAGGAUCUACUGGGUUACCUCA | 0.012 ± 0.0055
CUAUUCCUCUCCUUCUACUGGGUUACCUAA | 0.569 ± 0.049
CAAUUCCUCUCGAUCUACUGGGUAACCUAA | 0.476 ± 0.058
CUUUUCCUCUCGAUCUACUGGGUUACCAAA | 0.64 ± 0.048
CUAUUCCUCUGGAUGUACUGGGUUACCUAA | 0.533 ± 0.041
CAAUUCCUCUCGAUCUACUGGGUUACGUAA | 0.885 ± 0.061
CUAUUCCACUGGAUCUACUGGGUUACCUAA | 0.588 ± 0.061
CAAUUCCUCUGGAUAUACUGGGUUACCUAA | 0.724 ± 0.043
CUUUUCCUCUGGUUCUACUGGGUUACCUAA | 0.621 ± 0.042
CUUUUCCUCUGGUUCUACUGGGUUUCCUAA | 0.522 ± 0.19
GAAUUCCUCUCGAUCUACUCGGUUACCUAA | 0.123 ± 0.018
CUUUUCCUCUGGCAUCUACUGGGUUACCUAA | 0.331 ± 0.089
CUUUUCCUCUCGAUCUACUGCGUUACCUAA | 0.845 ± 0.072
CUUUUCCUCUCGAUCUACUGGCUUACCUAA | 0.201 ± 0.016

Sequence | pre-steady-state target cleavage rate
CAAUUCCUCUGGAUCCUACUGGGUUACCUAA | 0.29 ± 0.055
CAAUUCCUCUGGAUCUACAGGGUUUCCUAA | 0.178 ± 0.026
CAAUUCCUCUGGAUCUACUGGUUACCUAA | 0.19 ± 0.046
GAAUACCUCUGGAUCUACUGCGUUACCUAA | 0.456 ± 0.04
CUUUUCCUCUGGAUCUACUGAGUUACCUAA | 0.727 ± 0.048
CAAUUCCUCUGGAUCUACUGGGUUACCUGA | 0.328 ± 0.086
CAAUUCCUCUGGAUCUACUGUGUUACCUAA | 0.751 ± 0.075
CUAUUCCUCUGAGAUCUACUGGGUUACCUAA | 0.471 ± 0.042
CUAUUACCUCUGGAUCUACUGGGUUACCUAA | 0.227 ± 0.041
CUUAAGCUCUGGAUCUACUGGGUAACCAAA | 0.0234 ± 0.0094
GUAUACCUCUGGAUCUACUGGGUUACCUAA | 0.642 ± 0.23
CUUAAGGUCUGGAUCUACAGGGUUACCUUA | 0.0564 ± 0.011
CUAUUCCUCUGGAUCUACUGGGUUAACUAA | 0.349 ± 0.071
GAAUUCCUCUCGUUCUACUGGGUUACCUAA | 0.793 ± 0.058
CUAUUCCUCUGCAUCUACUGCGUUACCUAA | 0.654 ± 0.047
CUUAAGGUCUGGAUCUCCUGGGUUACCUAA | 0.0565 ± 0.013
GUAUUCCUCUGGUUCUACUGGGUUACCUAA | 0.0955 ± 0.034
GAAUUCCUCUGCUUCUACUGGGUUACCUAA | 0.48 ± 0.04
CUUAAGGACUGGAUCUACUAGGUUACCUAA | 0.0835 ± 0.039
CUUUUCCUCUGCAUCUACUGCGUUACCUAA | 0.49 ± 0.037
CAAUUCCUCAGGAUCUACUGGGUAACCUAA | 0.336 ± 0.056
CAAUUCCUCUGGAUCUACUGGUGUUACCUAA | 0.0066 ± 0.0037
CUUAUCCUCUGGAUCUACAGGGUAACCUAA | 0.128 ± 0.023
GAAUUCCUCUCCUUCUACUGGGUUACCUAA | 0.781 ± 0.06
CUUAAGGUCUGGAUCUACUGGGUUACAUAA | 0.606 ± 0.054

Sequence | pre-steady-state target cleavage rate
GAAUUCCUCUCGAUCUACUGGGUUACCUAA | 0.642 ± 0.068
CUUAAGGUCUGGAUCUUCUGGGAUACCUAA | 0.0453 ± 0.017
GAAUUCCACAGGAUCUACUGGGUUACCUAA | 0.408 ± 0.05
CAAUUCCUCUUGAUCUACUGGGUUACCUAA | 0.866 ± 0.044
CUUAAGGACUGGAUCUACUGGGUCUACCUAA | 0.0638 ± 0.033
CUUUUCCUCAGGAUCUACUGGGUUAGCUAA | 0.133 ± 0.041
GAUUUCCUCAGGAUCUACUGGGUUACCUAA | 0.459 ± 0.046
CUUAUCCUCUGGAUCUACUGGGAUUCCUAA | 0.103 ± 0.04
CUUAACCUCUGGUUCUACUGCGUUACCUAA | 0.754 ± 0.077
CAAAAGCUCUGGAUCUACUGGGUUACCUAA | 0.105 ± 0.025
CUUAAGGUCUGGAUCUACUGGGUUUGCUAA | 0.0859 ± 0.018
CUUAACCUCUGGAUCUACUGGGUUACUAA | 0.116 ± 0.018
GAAUUCCUCUGGAUGUACUGGGUUACCUAA | 0.352 ± 0.045
CUUAAGGUCUGGAUCUACUGCGUUUCCUAA | 0.0557 ± 0.014
CUUUUCCUCUGGAUCUACUGUGUUACCUAA | 0.751 ± 0.048
CUUAUCCUCUCGAUCAACUGGGUUACCUAA | 0.508 ± 0.033
GAAUUCCUCUGGAUAUACUGGGUUACCUAA | 0.551 ± 0.038
CUUAACCUCUCGAUCUACUGGGUUACGUAA | 0.551 ± 0.037
GUAUUCCUCUGGAUCUACUGGGUUACGUAA | 0.377 ± 0.057
CUUAAGGUCUGCAUCUAGUGGGUUACCUAA | 0.0327 ± 0.0059
GAAUUCCUCUGGAUCUACUGCGUUACCUAA | 0.469 ± 0.056
GAAUUCCUCUGGAUCUACUGGAGUUACCUAA | 0.00576 ± 0.0035
GAAUUCCUCUAGAUCUACUGGGUUACCUAA | 0.731 ± 0.05
GAAUUCCUCUGGAUCUGCUGGGUUACCUAA | 0.213 ± 0.044
CAAUUCCUCUGGAUCUACUGGGUUACAUAA | 0.739 ± 0.053

Sequence | pre-steady-state target cleavage rate
CUUUUCCACUGGAUCUACAGGGUUACCUAA | 0.248 ± 0.016
CUUUUCCUCUGGAUCUACUGCGUUACCUAA | 0.527 ± 0.057
CUUUUCCUCUGGAUCUACUGGGUUACGUUA | 0.374 ± 0.044
GAAUUCCUCUGGAUCUACUGGGAUACCAAA | 0.192 ± 0.06
CAAUUCCUCUGGAUCUAGACCCAAUGGAUA [g14:g29:cont:t1A] | < 0.0001
CUUAUCCUCUGGAUCUACUGGAUUACCUAA | 0.402 ± 0.049
CUUAAGGACUGGAUCUACUGGGUUACCAUAA | 0.051 ± 0.039
CUUUUCCUCAGGAUCUACUGGGUUACCUAA | 0.578 ± 0.054
CUAUUCCUCUGGAUCUACUGGGUUACCUAAA | 0.333 ± 0.047
CUUUUCCUCUGGAUCUACACCGUUACCUAA | 0.0786 ± 0.0085
CUUAAGGAGACCUAGUUCUGGGAUACCUAA | < 0.0001
CAAUUCCUCUGGAACUACUGGGUAACCUAA | 0.235 ± 0.035
CAAUACCUCUGGAUCUACUGCGUUACCUAA | 0.488 ± 0.063
CUUAUCCUCUGGAUCUACUGCGUUACCUAA | 0.498 ± 0.055
CUUAACCUCUGGAUCUACUGGGUUACCGUAA | 0.155 ± 0.019
GAAUUCCUCUUGAUCUACUGGGUUACCUAA | 0.74 ± 0.037
CUAUUCCUCUGGAUCAACUGGGUUACCUAA | 0.44 ± 0.051
GAAUUCCUCUAGGAUCUACUGGGUUACCUAA | 0.348 ± 0.074
GAAUUCCUCUGCAUCUACUGCGUUACCUAA | 0.591 ± 0.054
CAAUUCCUCUGGAUCUACUCGGUUUCCUAA | 0.0763 ± 0.028
CUUAAGGACUGGAUUCUACUGGGUUACCUAA | 0.0274 ± 0.024
GAAUUCCUCUGGAUCUACUGGCUAACCUAA | 0.0225 ± 0.0083
GAAUUCCUCUCCAUCUACUGGGUUACCUAA | 0.706 ± 0.051
CAAUUCCUCUCGAUCUUCUGGGUUACCUAA | 0.737 ± 0.059
